An excerpt weighted towards active compounds, which were near 10% of everything screened.
hNpr1 antagonist = human Npr1 receptor antagonism. Potency, µM (titrated, usually from 46.3 µM), for the others: top-dose activity change, negative = inhibition, usual class: inhibitors. HEK293 hNpr1 GloSensor cGMP, ANP-stimulated luminescence. AID 1347048. actives 1.6% (n = 76,000); calls by dose curve; further: nearly all actives have a fitted effect of over 60% in size
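HEK293 cells stably expressing human Npr1 and cGMP GloSensor pGS-40F, loaded 2 h with 2% GloSensor reagent, given compound 30 min at room temperature. Luminescence read before and 20 min after 0.1 nM hNppA.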
FLuc inh = inhibitors of firefly (Photinus pyralis) luciferase; P08659; purified P. pyralis luciferase, luminescence, biochemical; Potency, µM (top dose mostly 115 µM), actives largely listed as inhibitors; actives 2.5% (n = 76,000); AID 1347043; further: nearly all actives have a fitted effect of over 65% in size
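Inhibitors were tested against purified firefly luciferase in a biochemical, low-substrate format (both substrates at 10uM) and luminescence measured with a CCD imager.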
HEK293 tox = cytotoxic compounds in HEK 293 cells | actives 6.6% (n = 94,000) | HEK 293 viability, ATP luminescence (CellTiter-Glo), 48-72 h | Potency, µM (titrated, usually from 115 µM), without a hit: at the highest dose activity change, negative = cytotoxicity, usual class: inhibitors; further: nearly all actives have a fitted effect of over 60% in size
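ATP-coupled CellTiter-Glo luminescence served as viability read-out, recorded 10 min after reagent addition at room temperature. HEK 293 cells, 250 cells/well, had been incubated with pintool-transferred compound for 48 or 72 hr at 37 degree Celsius.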
NIH3T3 tox = cytotoxic compounds in NIH 3T3 cells; AID 1345082; actives 4.3% (n = 94,000); Potency, µM (top dose mostly 96.7 µM), for the others: at the highest dose activity change, negative = cytotoxicity, actives largely listed as inhibitors; NIH 3T3 viability, CellTiter-Glo ATP luminescence, 48-72 h; further: nearly all actives have a fitted effect of over 55% in size
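Viability of NIH 3T3 cells after 48 or 72 hr compound treatment at 37 °C was assessed by CellTiter-Glo, with luminescence imaged following a 10 min room-temperature step.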
GPT2 inh = blocks human glutamate pyruvate transaminase 2. Q8TD30. Potency, µM (series often up to 57.7 µM), for inactives: at the highest dose activity change, negative = inhibition, actives largely listed as inhibitors. Recombinant GPT2, coupled pyruvate oxidase/HRP Amplex Red fluorescence. AID 1671188. actives 0.25% (n = 100,000); further: nearly all actives have a fitted effect of over 60% in size
Target sequence (Q8TD30 whole entry, looked up): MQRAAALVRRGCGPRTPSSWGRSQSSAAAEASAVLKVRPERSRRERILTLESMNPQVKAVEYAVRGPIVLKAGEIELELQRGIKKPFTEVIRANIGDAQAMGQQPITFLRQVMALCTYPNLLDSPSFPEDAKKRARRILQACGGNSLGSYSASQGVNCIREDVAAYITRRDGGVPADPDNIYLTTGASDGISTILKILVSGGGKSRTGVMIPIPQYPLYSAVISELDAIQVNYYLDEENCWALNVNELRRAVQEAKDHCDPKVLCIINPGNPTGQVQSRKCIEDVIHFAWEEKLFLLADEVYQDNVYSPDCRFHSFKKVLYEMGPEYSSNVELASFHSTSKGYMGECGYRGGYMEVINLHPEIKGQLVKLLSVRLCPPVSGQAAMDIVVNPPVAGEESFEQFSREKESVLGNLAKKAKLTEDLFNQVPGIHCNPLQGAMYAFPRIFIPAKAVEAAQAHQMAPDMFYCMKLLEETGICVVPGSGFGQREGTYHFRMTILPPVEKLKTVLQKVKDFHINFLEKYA
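Inhibition is scored from Amplex Red fluorescence generated when pyruvate oxidase and HRP act on pyruvate released by GPT2. Reactions contain 10ng/uL enzyme, 250uM a-KG and 2mM L-alanine and run 30 min at room temperature.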
* = called active by the depositor; i = inactive; ? = inconclusive; . = no result given; ! = not confirmed by another sample; [ ] = dose if it differs, or a comment. Unless noted, the call rests on the fitted dose curve; in most records, active means well fitted curve in the direction sought with a large enough effect; inconclusive means small, poorly fitted or top-dose-only effect, or another doubt; inactive means no such curve, though single readings can be large; an effect the other way counts as inactive or inconclusive. On the % scale 0 is the no-effect control and ±100 the full control effect; potency means the concentration at half of the fitted maximal effect.

SMILES	hNpr1 antagonist	FLuc inh	HEK293 tox	NIH3T3 tox	GPT2 inh
CNC(=O)c1ccc(CNc2cc(C3CC(O)C3)nc(N)n2)o1 (centres undefined)	2%	i	i	-7%	i
COc1cccc(N2CC(C(=O)N3CCC(C(=O)NCCc4ccc(Cl)cc4)C3)NC2=O)c1 (centres undefined)	-1%	i	?	-22%	?
Cc1nn2c(c1-c1cccnc1N1CCOCC1)N(Cc1ccc3c(c1)CCO3)CCC2	-19%[70.6 µM]	i	-23%[172 µM]	45µM*	5%[88.5 µM]
NC(=O)C1CCN(C(=O)C[C@@H]2CCNC[C@@H]2Cc2cc(COc3ccccc3)on2)CC1	-2%	i	i	i	i
COc1ccc(CNC(=O)c2cc(-c3ccc(F)cc3)cc3ncn(C)c23)cc1OC	4%[70.6 µM]	i	?	?	?
O=C(O)CN1CCCc2nc(-c3ccccc3)ncc2C1=O	5%	i	i	i	i
Cc1nn2c(c1-c1ccccc1Oc1ccccc1)N(C(=O)c1ccnn1C)CCC2	-15%[70.6 µM]	i	?	-23%[138 µM]	2%[88.5 µM]
Cn1ccc(C(=O)N2CC(COc3ccccc3)C3(C2)CN(c2ccccc2)C3)n1 (centres undefined)	-1%[70.6 µM]	i	?	100µM*	-15%[88.5 µM]
COc1cc(NC(=O)Cn2c(-c3cccc(Cl)c3)nc(C)c(CCO)c2=O)cc(OC)c1OC	-13%	i	?	-32%	-10%
COc1cccc(CN2Cc3nc(-c4cn[nH]c4)ccc3OCC2=O)c1	-2%[70.6 µM]	i	?	35µM*	i
COc1ccc(-c2ccc(C(=O)Nc3cccc(Cl)c3)c(Cl)c2)nn1	.	.	?	-17%	.
COc1ncc(-c2n[nH]c3c2CC(=O)N(Cc2ccccc2)C3)cn1	1%[70.6 µM]	i	?	25µM*	i
CC(CCc1ccccc1)NCC(O)c1ccc(O)c(C(N)=O)c1 (centres undefined)	.	.	.	.	i
COc1ccc(CNC(=O)C[C@@H]2CCNC[C@@H]2Cc2cc(CC3CCCCC3)on2)cc1	?	i	28µM*	28µM*	?
COCCN(C)C[C@@H]1CN(C(=O)c2ccc(Cl)cc2)C[C@@H]1CO	-5%	i	0%	2%	-5%
COCc1ccc2c(c1)c(OC(C)(C)C(=O)Nc1cccnc1)nn2Cc1ccccc1	0%[70.6 µM]	i	?	?	i
Cc1ccc(CCCN2CCCC(COc3ccccc3C(=O)N3CCCCC3)C2)o1 (centres undefined)	-11%	i	?	?	i
CS(=O)(=O)c1ccc(CN2CCC3(CCNCC3)C2)cc1	-3%	i	-20%	-18%	?
O=C(NCc1ccc2c(c1)OCO2)c1nc(-c2ccc(Cl)cc2)c2cnccn12	7%	25µM*	-26%	-25%	2%
O=C(NCCOc1ccccc1)c1cnc2n1CCN(Cc1cccs1)CC2	-9%[70.6 µM]	i	?	?	i
CCN1C[C@H]2COc3cc(OC)ccc3[C@H]2N(C(=O)C2CCCC2)CCC1=O	.	.	-26%	?	.
COc1ccc(Cn2c3c(c(=O)n2Cc2ccccc2)CCN(C(=O)CCc2cccnc2)C3)cc1	4%	i	i	6.3µM*	-18%
Cc1nn(-c2ccccc2)c2c1C(C1CC1)N(C1CCN(C(=O)c3ccccc3Cl)C1)C2=O (centres undefined)	.	.	35µM*	22µM*	.
Cc1noc(C)c1-c1cc2c(cc(-c3ccccc3)n2C)c(-c2cnn(C)c2)n1	-22%[70.6 µM]	i	20µM*	11µM*	1%[88.5 µM]
CN(C)C(=O)N1CCc2nc(-c3ccc(Cl)cc3)nc(-c3ccccc3)c2C1	13%	i	?	-11%	i
SMILES	hNpr1 antagonist	FLuc inh	HEK293 tox	NIH3T3 tox	GPT2 inh
N#Cc1cccc(C(=O)N2CCC3(CC2)CC(CO)N(C(=O)c2ccccc2)C3)c1 (centres undefined)	9%	i	-21%	0%	-3%
CCOc1ccccc1C(=O)NC1CCN(c2cc(-c3ccc(OC)cc3)[nH]n2)C1 (centres undefined)	-19%	i	?	35µM*	-8%
O=C(Nc1cccc(-c2nnc3n2CCCC3)c1)c1ccccc1F	2%	i	-19%	?	2%
O=C(c1cc(Cl)ccc1Cl)N1CCN(c2cc(-c3cccs3)[nH]n2)CC1	?	i	45µM*	?	i
CC1=C[C@@H](CN2CCN(CCO)CC2)[C@H](C(C)C)C[C@H]1Cc1nnc(-c2ccccc2F)o1	1%	i	?	?	-4%
O=c1c(O)c(-c2ccc(O)cc2)oc2cc(O)cc(O)c12	.	.	.	.	24µM*
OCC1CN(Cc2ccc(Br)cc2)CC12CCNCC2 (centres undefined)	-5%	i	40µM*	40µM*	-10%
CCOc1ccc2c(n1)CCN(C(=O)c1ccc(C(C)C)cc1)C2	-3%	32µM*	?	?	i
COCCCNC(=O)c1cccc2c1CCN2C(=O)Nc1cccc(C)c1	2µM*	0.32µM*	?	?	i
COc1cccc(CNC[C@H]2O[C@H](Cc3cc(-c4ccccc4)on3)CC[C@@H]2O)c1	-27%[70.6 µM]	i	112µM*	?	-13%[88.5 µM]
Cc1cccc(-n2nc(C)c(CCC(=O)N3CCSCC3)c2Oc2ccccc2)c1	-25%	i	45µM*	?	i
COc1ccc(-c2cc(N3CCC(NC(=O)c4ccc5c(c4)OCO5)C3)n[nH]2)cc1 (centres undefined)	-7%	i	79µM*	?	i
Cc1cccc(CN2CCc3ncc(C(=O)NCCC(C)C)n3CC2)c1	-8%[70.6 µM]	i	40µM*	?	-13%[88.5 µM]
COCCc1noc(CNC(=O)c2sc3cccc(F)c3c2Cl)n1	-1%	i	-29%	?	-14%[11.5 µM]
CCC(C(=O)N1CCCN(c2cc(-c3ccc(OC)cc3)[nH]n2)CC1)c1ccccc1 (centres undefined)	-2%	i	40µM*	?	?
O=C(NC1CCN(c2cc(-c3ccc(F)cc3)[nH]n2)CC1)c1c[nH]c2ccccc12	0%	i	?	32µM*	-22%
COc1ccc2c(c1)CN(Cc1ccccc1)C(=O)CCN2CC(O)Cc1ccccc1 (centres undefined)	.	.	79µM*	?	.
COc1ccccc1C(=O)Nc1ccc2ncnc(N3CCCCC3)c2c1	?	i	40µM*	?	-1%
CC(c1ccc(F)cc1)N1Cc2cc(NC(=O)COc3ccccc3)ccc2OCC1=O (centres undefined)	?	i	?	?	-2%
Fc1ccc(CN2Cc3[nH]cnc3C[C@H]2c2nc(-c3ccccc3)no2)cc1	-16%[70.6 µM]	45µM*	100µM*	79µM*	?
O=C1COc2ccc(-c3ccccc3F)nc2CN1Cc1ccccc1	-20%[70.6 µM]	i	?	?	4%[88.5 µM]

Bioassay records as filed in PubChem.
